Source: PubChem
HSF1 inhib: HSF1 inhibition; NIH3T3-HGL HSE-luciferase, MG132-induced, luminescence 8 h; stronger effect = lower value; activity change, negative = inhibition, % at 7.5 µM (by protocol); 300,000 compounds, 0.77% hits; AID 2098;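 active = more than half of replicate wells show activity change below -50%, luminescence cut by over half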;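 note: luciferase reports HSF-1 transcriptional activity via heat shock element; 0% = median of DMSO wells and -100% = zero luminescence signal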
HSF1 activator: increases HSF-1 driven luciferase reporter signal | activation, % at 9 µM | NIH3T3-HGL HSF-1 luciferase reporter, MG132, 8 h; 100% = twice DMSO control signal | 300,000 compounds, 1.7% hits;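 active = mean replicate activation of at least 50% with a set share of replicates each reaching 50%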;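 note: 0% = median of the neutral control wells and 100% = twice that signal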
TROY signal inh: blocks TROY-dependent signaling in reporter cells; Q293 LMP1-TROYcd NF-kB luciferase reporter, 4 h; inhibition, % at 10 µM; 360,000 compounds, 0.98% hits; AID 1347056;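 active = compounds whose plate-normalised and pattern-corrected inhibition of the luciferase reporter signal at the single screening dose is 50% or more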
TWEAK-Fn14 inh: TWEAK-Fn14 signaling inhibition; TWEAK-stimulated Fn14 reporter cells, luciferase luminescence, 8 h; AID 1159606; 360,000 compounds, 2% hits; inhibition, % at 10 µM; in the data active = inhibition above about 50%
LGR2 inh: Drosophila LGR2 receptor signaling inhibition; 380,000 compounds, 0.35% hits; inhibition, % at 9.99 µM; HEK293 LGR2, CRE-luciferase, bursicon-stimulated, 4 h; AID 720647;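 active = drop in luminescence signal, shown as inhibition above about 50% in the replicate tests, limit read from the data, passing the limit was not always enough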;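 note: agonist challenge used bursicon conditioned medium at about half maximal strength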
LMP1 NFkB inh: inhibitors of Epstein-Barr LMP1-induced NF-kappaB reporter. LMP1-induced NF-kappaB luciferase reporter cells, luminescence. AID 504558. 350,000 compounds, 0.69% hits. inhibition, % at 12.5 µM; in the data active = inhibition above about 41%;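 note: 0% = neutral control wells and 100% = reference inhibitor control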
Active calls of the source: *; nt = not tested or not shown. Sampled rows, rich in hits. Any-hit rate of the full collection: about 3.6%.

SMILES	HSF1 inhib	HSF1 activator	TROY signal inh	TWEAK-Fn14 inh	LGR2 inh	LMP1 NFkB inh
CO[C@H]1CC[C@@H]2CCN(C)C(=O)[C@H](C)N(C)C(=O)c3cc(C#N)ccc3OC[C@H]1O2	nt	nt	nt	nt	4	nt
O=C(NC(NNc1ccc([N+](=O)[O-])cc1)(C(F)(F)F)C(F)(F)F)c1ccccc1Cl	7	9	10	-2	nt	5
CCC(C)(C)C1CCc2c(sc(NC(=O)c3ccoc3C)c2C(N)=O)C1 (configuration not stated)	-5	-16	63*	17	nt	3
O=C(CCN1CCCCC1)NCC[C@@H]1CC[C@@H](NC(=O)c2ccc(F)cc2)[C@H](CO)O1	nt	nt	nt	nt	12	nt
O=C(CSc1nnc(CNc2ccc(Cl)cc2)n1Cc1ccccc1)NCc1ccco1	40	63*	8	7	nt	7
